Data taken from the supplement of paper PMC8728848.
About 410 targets per protein were measured; listed, in parts, are those with the strongest signals and a random draw of the rest.

Legend:
Assay in all cases: glycan array binding signal (z-score within array); higher = stronger binding
Conditions in all cases: glycan notation: IUPAC condensed, linker removed
[1] = target: Fuc(a1-2)Gal(b1-3)GalNAc(a1-3)[Fuc(a1-2)]Gal(b1-4)Glc
Procedure, shortened: (§1)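 From the Consortium for Functional Glycomics database, 3228 arrays were curated, keeping only those whose protein sequence was available. Binding is given as a within-array Z-score averaged across arrays sharing a protein sequence and across linkers. Negative Z-scores can be read as non-binding.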

[2] = target: Fuc(a1-2)Gal(b1-3)GlcNAc(b1-3)GalNAc
Procedure, shortened: as §1

[3] = target: Fuc(a1-2)Gal(b1-3)[Fuc(a1-4)]GlcNAc(b1-2)Man(a1-3)[Fuc(a1-2)Gal(b1-3)[Fuc(a1-4)]GlcNAc(b1-2)Man(a1-3)]Man(b1-4)GlcNAc(b1-4)GlcNAc
Procedure, shortened: as §1

[4] = target: Fuc(a1-2)Gal6S(b1-3)GlcNAc6S
Procedure, shortened: as §1

[5] = target: Fuc(a1-2)[Gal(a1-3)]Gal(b1-4)Glc
Procedure, shortened: as §1

[6] = target: Fuc(a1-2)[Gal(a1-3)]Gal(b1-4)GlcNAc(b1-2)Man(a1-3)[Fuc(a1-2)[Gal(a1-3)]Gal(b1-4)GlcNAc(b1-2)Man(a1-6)]Man(b1-4)GlcNAc(b1-4)[Fuc(a1-6)]GlcNAc
Procedure, shortened: as §1

[7] = target: Fuc(a1-2)[Gal(a1-3)]Gal(b1-4)GlcNAc(b1-3)[Fuc(a1-2)[Gal(a1-3)]Gal(b1-4)GlcNAc(b1-6)]GalNAc
Procedure, shortened: as §1

[8] = target: Fuc(a1-2)[Gal(a1-3)]Gal(b1-4)[Fuc(a1-3)]GlcNAc(b1-3)GalNAc
Procedure, shortened: as §1

[9] = target: Fuc(a1-2)[GalNAc(a1-3)]Gal(b1-3)GalNAc(a1-3)[Fuc(a1-2)]Gal(b1-4)GlcNAc
Procedure, shortened: as §1

[10] = target: Fuc(a1-2)[GalNAc(a1-3)]Gal(b1-3)GlcNAc(b1-2)Man(a1-3)[Fuc(a1-2)[GalNAc(a1-3)]Gal(b1-3)GlcNAc(b1-2)Man(a1-6)]Man(b1-4)GlcNAc(b1-4)GlcNAc
Procedure, shortened: as §1

[11] = target: Fuc(a1-2)[GalNAc(a1-3)]Gal(b1-4)[Fuc(a1-3)]GlcNAc(b1-3)GalNAc
Procedure, shortened: as §1

[12] = target: Fuc(a1-3)[Gal(b1-4)]Glc6S
Procedure, shortened: as §1

[13] = target: Fuc(a1-3)[Gal3S(b1-4)]Glc
Procedure, shortened: as §1

Fuc(b1-3)GlcNAc = target: Fuc(b1-3)GlcNAc
Procedure, shortened: as §1

[14] = target: Gal(a1-4)Gal(b1-4)GlcNAc(b1-3)Gal(b1-4)Glc
Procedure, shortened: as §1

[15] = target: Gal(b1-3)GlcNAc(b1-2)Man(a1-3)[Gal(b1-3)GlcNAc(b1-2)Man(a1-6)]Man(b1-4)GlcNAc(b1-4)GlcNAc
Procedure, shortened: as §1

[16] = target: Gal(b1-3)[Fuc(a1-4)]GlcNAc(b1-2)Man
Procedure, shortened: as §1

[17] = target: Gal(b1-4)GlcNAc(b1-2)Man(a1-3)[Gal(b1-4)GlcNAc(b1-2)Man(a1-6)][GlcNAc(b1-4)]Man(b1-4)GlcNAc(b1-4)[Fuc(a1-6)]GlcNAc
Procedure, shortened: as §1

[18] = target: Gal3S(b1-4)[Fuc(a1-3)]GlcNAc6S
Procedure, shortened: as §1

Gal3S6S(b1-4)GlcNAc = target: Gal3S6S(b1-4)GlcNAc
Procedure, shortened: as §1

Gal3S6S(b1-4)GlcNAc6S = target: Gal3S6S(b1-4)GlcNAc6S
Procedure, shortened: as §1

Gal4S(b1-4)GlcNAc = target: Gal4S(b1-4)GlcNAc
Procedure, shortened: as §1

Gal6S(b1-4)GlcNAc6S = target: Gal6S(b1-4)GlcNAc6S
Procedure, shortened: as §1

GalNAc(a1-3)Gal = target: GalNAc(a1-3)Gal
Procedure, shortened: as §1

[19] = target: GalNAc(b1-4)GlcNAc(b1-3)GalNAc(b1-4)GlcNAc
Procedure, shortened: as §1

GalNAc4S6S(b1-4)GlcNAc = target: GalNAc4S6S(b1-4)GlcNAc
Procedure, shortened: as §1

[20] = target: GlcNAc(b1-2)Gal(b1-3)GalNAc
Procedure, shortened: as §1

GlcNAc(b1-3)Fuc = target: GlcNAc(b1-3)Fuc
Procedure, shortened: as §1

[21] = target: GlcNAc(b1-3)Gal(b1-4)GlcNAc(b1-2)Man(a1-3)[GlcNAc(b1-3)Gal(b1-4)GlcNAc(b1-2)Man(a1-6)]Man(b1-4)GlcNAc(b1-4)GlcNAc
Procedure, shortened: as §1

[22] = target: GlcNAc(b1-3)Gal(b1-4)GlcNAc(b1-3)Gal(b1-4)GlcNAc(b1-2)[GlcNAc(b1-3)Gal(b1-4)GlcNAc(b1-3)Gal(b1-4)GlcNAc(b1-6)]Man(a1-6)[GlcNAc(b1-3)Gal(b1-4)GlcNAc(b1-3)Gal(b1-4)GlcNAc(b1-2)Man(a1-3)]Man(b1-4)GlcNAc(b1-4)[Fuc(a1-6)]GlcNAc
Procedure, shortened: as §1

B1: Wzz (Escherichia coli) (protein)
chain: MRTWKFPSVRVMMRVENNNVSGQNHDPEQIDLIDLLVQLWRGKMTIIISVIVAIVLAIGYLAVAKEKWTSTAIITQPDVGQIAGYNNAMNVIYGQAAPKVSDLQETLIGRFSSAFSALAETLDNQEEPEKLTIEPSVKNQQLPLTVSYVGQTAEGAQMKLAQYIQQVDDKVNQELEKDLKDNIALGRKNLQDSLRTQEVVAQEQKDLRIRQIQEALQYANQAQVTKPQIQQTGEDITQDTLFLLGSEALESMIKHEATRPLVFSSNYYQTRQNLLDIDNLDVDKLDIHAYLYVMKPTLPIRRDSPKKAITLILAVLLGGMVGAGIVLGRNALRNYNAK
B1 was tested. Which “glycan array binding signal (z-score)” value [1] did it give?
Its value is 0.119.

What about the “glycan array binding signal (z-score)” value [2] of the same binder?
Its value is -0.55.

And the “glycan array binding signal (z-score)” value [3]?
Its value is 0.002.

What about the “glycan array binding signal (z-score)” value [4] of the same binder?
The value was 2.91.

And the “glycan array binding signal (z-score)” value [5]?
Its value is 0.055.

What about the “glycan array binding signal (z-score)” value [6] of the same binder?
Its value is -0.233.

What about the “glycan array binding signal (z-score)” value [7] of the same binder?
The value was 0.857.

What about the “glycan array binding signal (z-score)” value [8] of the same binder?
Its value is 1.59.

What about the “glycan array binding signal (z-score)” value [9] of the same binder?
The value was 1.11.

And the “glycan array binding signal (z-score)” value [10]?
The value was -0.965.

What about the “glycan array binding signal (z-score)” value [11] of the same binder?
The value was 0.633.

And the “glycan array binding signal (z-score)” value [12]?
Its value is 1.46.

And the “glycan array binding signal (z-score)” value [13]?
The value was -0.538.

And the “glycan array binding signal (z-score)” value (Fuc(b1-3)GlcNAc)?
The value was 0.034.

What about the “glycan array binding signal (z-score)” value [14] of the same binder?
Its value is 0.032.

And the “glycan array binding signal (z-score)” value [15]?
The value was 1.41.

What about the “glycan array binding signal (z-score)” value [16] of the same binder?
Its value is 2.68.

And the “glycan array binding signal (z-score)” value [17]?
The value was -0.511.

And the “glycan array binding signal (z-score)” value [18]?
Its value is 2.08.

And the “glycan array binding signal (z-score)” value (Gal3S6S(b1-4)GlcNAc)?
The value was 0.861.

What about the “glycan array binding signal (z-score)” value (Gal3S6S(b1-4)GlcNAc6S) of the same binder?
Its value is 16.9.

What about the “glycan array binding signal (z-score)” value (Gal4S(b1-4)GlcNAc) of the same binder?
The value was -0.728.

And the “glycan array binding signal (z-score)” value (Gal6S(b1-4)GlcNAc6S)?
The value was 4.99.

And the “glycan array binding signal (z-score)” value (GalNAc(a1-3)Gal)?
The value was -0.563.

What about the “glycan array binding signal (z-score)” value [19] of the same binder?
The value was -0.667.

And the “glycan array binding signal (z-score)” value (GalNAc4S6S(b1-4)GlcNAc)?
Its value is 5.1.

What about the “glycan array binding signal (z-score)” value [20] of the same binder?
Its value is -0.1.

What about the “glycan array binding signal (z-score)” value (GlcNAc(b1-3)Fuc) of the same binder?
Its value is 0.1.

What about the “glycan array binding signal (z-score)” value [21] of the same binder?
The value was -0.684.

And the “glycan array binding signal (z-score)” value [22]?
The value was -0.222.
